Measurements as given in PubChem BioAssay AID1259418 (Broad Institute, 2018).
Screen size: about 3,400 compounds; about 840 (25%) were called active. Not shown: some 11% with an inconclusive outcome. Only a sample is shown. Results with a measured potency or affinity are listed apart. Values without a mark were called inactive.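 The calls were made as follows: active = fitted half-maximal concentration of signal decrease at or below twice the sample's top tested concentration; inconclusive = flat curve between -70 and -30 percent, or poor fit; inactive = flat within 30 percent, signal rise, or potency above limit.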

Assay: T. gondii growth inhibition with IFN-gamma, dose response, cell-based, ME49Luc, HeLa, luciferase, 72 h (AID 1259418)
Conditions: T. gondii ME49Luc in IFN-y HeLa, stronger effect = lower value, -100% = high-dose IFN-γ control wells; at 19.5 µM unless noted

| Compound | max activity |
| --- | --- |
| COC(=O)C1CC23C=CNC4CCC5(c6ccccc6NC15C2C)C43 (stereo not drawn) | 26.5% [at 10 µM] |
| COc1ccc(-c2nc3c(s2)CN(S(=O)(=O)c2ccc(F)cc2F)CC3)cc1 | 13% [at 5 µM] |
| COC(=O)c1cccc(NC(=O)Nc2ccc(-c3nc(-c4cc(C)ccc4C)co3)cc2)c1 | 11.4% [at 5 µM] |
| CCc1cc(C2CCCN2C(=O)Cn2nc(C(F)(F)F)cc2C)on1 (stereo not drawn) | -8.33% [at 5 µM] |
| Cc1ccccc1-c1nc(CN2CCN(C(=O)Nc3cccc(C)c3C)CC2)c(C)o1 | -5.68% [at 2.6 µM] |
| COCCCNC(=O)Cn1c(=O)c(S(=O)(=O)c2ccccc2)cc2cc(C)ccc21 | 5.8% [at 2.6 µM] |
| Cc1ccc(NC(=O)Nc2ccc(-c3nc(-c4cccc(Br)c4)co3)cc2)cc1 | 18.1% [at 0.16 µM] |
| Cc1ccc(-c2ccc(OCCNC(=O)c3sc(-c4ccccc4)nc3C)nn2)cc1 | 10.9% [at 2.6 µM] |
| COc1ccc(NC(=O)N2CCc3nc(-c4ccccc4)sc3C2)c(OC)c1 | 19.6% [at 10 µM] |
| Cc1cc(C2CCCN2C(=O)c2cc(C(F)(F)F)nn2C)on1 (stereo not drawn) | 8.24% [at 1.35 µM] |
| Cc1nc(-c2ccc(F)cc2)sc1-c1ccc(SCc2ccccn2)nn1 | 11.9% |
| Cc1ccc(-c2coc(-c3ccc(NC(=O)Cc4ccccc4C)cc3)n2)cc1 | 19% |
| Cc1ccccc1NC(=O)N1C[C@H]2C[C@H](C(=O)NC3CCC3)[C@@H](C1)O2 | 41.9% |
| COc1ccc(NC(=O)Nc2ccc(-c3nc(-c4ccc(C)cc4C)co3)cc2)cc1 | -20.8% [at 0.16 µM] |
| COc1cc(NC(=O)Nc2ccc(-c3nc(-c4cc(C)ccc4C)co3)cc2)cc(OC)c1 | 6.94% [at 0.08 µM] |
| COc1ccc(C(=O)Nc2ccc(-c3nc(-c4ccc(C)cc4C)co3)cc2)cc1 | 25.2% [at 0.35 µM] |
| COc1cc(OC)cc(C(=O)Nc2ccc(-c3nc(-c4cc(C)ccc4C)co3)cc2)c1 | 19.3% [at 0.16 µM] |
| COc1ccc(-c2nc3c(s2)CN(S(=O)(=O)c2ccc(C(C)(C)C)cc2)CC3)cc1 | 5.19% |
| COc1ccc(-c2nc(Nc3ccccc3C)c3ccccc3n2)cc1 | -9.66% [at 10 µM] |
| COc1ccc(CCNc2ncnc3c2cnn3-c2ccccc2)cc1OC | 24.5% [at 5 µM] |
| CCSc1ccc2c(c1)N(CCCN1CCN(C)CC1)c1ccccc1S2 | 26.9% |
| CCOC(=O)Cc1ccc(NC(=O)Nc2ccc(-c3nc(-c4ccccc4)co3)cc2)cc1 | 9.92% [at 2.6 µM] |
| OC[C@@H]1[C@@H](c2ccc(-c3cccc(F)c3)cc2)[C@@H]2CN(Cc3cncnc3)CCCCN12 | 12.9% |
| OC[C@@H]1[C@@H](c2ccc(-c3cccnc3)cc2)[C@@H]2CN(Cc3ccccn3)CCCCN12 | -5.02% [at 1.2 µM] |

| Compound | max activity |
| --- | --- |
| Fc1cccc(-c2ccc(C3[C@H]4CNC[C@@H]3N4Cc3ccccn3)cc2)c1 (stereo partly drawn) | 18.9% [at 5 µM] |
| COc1cc(CN2C[C@@H]3N[C@H](C2)C3c2ccc(-c3ccc(C#N)cc3)cc2)cc(OC)c1 (stereo partly drawn) | 27% [at 10 µM] |
| COc1cccc(-c2ccc(C3[C@H]4CNC[C@@H]3N4Cc3nccs3)cc2)c1 (stereo partly drawn) | 51.8% [at 21 µM] |
| O=C(c1cccs1)N1CCC2(CC1)Nc1cc(F)ccc1-n1cccc12 | 9.34% [at 0.68 µM] |
| O=C(CCC1Nc2c3ccccc3nc(=S)n2C1=O)NCCN1CCC(Cc2ccccc2)CC1 (stereo not drawn) | 54.5% [at 10 µM] |
| CCc1ccc2c(c1)cc(S(=O)(=O)c1ccccc1)c(=O)n2CC(=O)NCCCOC | 8.62% [at 10 µM] |
| COCCN1CCc2nc(SCc3nc(-c4ccccc4OC)oc3C)[nH]c(=O)c2C1 | 14.3% [at 5 µM] |
| COc1cc(-c2noc(-c3nnn(Cc4nc(-c5ccccc5)oc4C)c3C)n2)ccc1OC(C)C | 9.04% [at 0.16 µM] |
| CSc1cccc(NC(=O)N2CCc3nc(-c4ccc(C)cc4)sc3C2)c1 | 42.8% [at 10 µM] |
| O=C(Nc1ccc(-c2nc(-c3ccccc3)co2)cc1)c1ccccc1Cl | 40% |
| Cn1nccc1C(=O)N1CCC2(CC1)Nc1cc(F)ccc1-n1cccc12 | -9.01% |
| c1csc(-c2cc(NC3CCNCC3)nc3[nH]ccc23)n1 | 35.6% [at 5 µM] |
| COc1cc(Nc2nc(SCc3ccccc3Cl)nc3ccccc23)cc(OC)c1OC | 11% [at 0.68 µM] |
| Clc1ccc(CSc2nc(Nc3ccc4c(c3)OCO4)c3ccccc3n2)cc1 | 5.7% [at 2.6 µM] |
| Fc1ccc(Nc2nc(SCc3ccccc3F)nc3ccccc23)cc1 | 12.5% |
| Fc1cccc(CSc2nc(Nc3ccc4c(c3)OCO4)c3ccccc3n2)c1 | 11.5% |
| CCc1ccc(-c2noc(-c3nnn(Cc4nc(-c5ccccc5)oc4C)c3C)n2)cc1 | 20.7% |
| Cc1ccc(NC(=O)Nc2ccc(-c3nc(-c4ccc(C)cc4C)co3)cc2)cc1 | 46.2% |
| CC(C)Cc1ccc(S(=O)(=O)N2CCC3(CC2)NCCN=C3NCc2cc(F)cc(F)c2)cc1 | 20.3% |
| Cc1ccc(CNC2=NCCNC23CCN(S(=O)(=O)c2ccc(CC(C)C)cc2)CC3)cc1 | 13.1% [at 10 µM] |
| Cc1ccccc1CNC1=NCCNC12CCN(S(=O)(=O)c1ccc(CC(C)C)cc1)CC2 | 13.3% [at 2.6 µM] |
| COc1ccc(NC(=O)N2CCc3nc(-c4ccccc4)sc3C2)cc1OC | -8.38% [at 0.35 µM] |
| Cc1nc(OCC(=O)Nc2ccc(Br)cc2)c2ccccc2n1 | 28% [at 1.35 µM] |
| Cc1ccc(C)c(NC(=O)COc2nc(C)nc3ccccc23)c1 | 15.8% [at 10 µM] |
